From PubChem BioAssay come the findings set out here.

Test [1] in a line: yeast TOR pathway RPL19A-GFP modulators, primary screen, cell-based, S. cerevisiae, multiplex flow cytometry (AID 1862; in the data active = percent of DMSO control GFP below about 86%;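 note: lower values mimic rapamycin by blocking the RPL19A rise seen in DMSO cells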). The settings on record: S. cerevisiae RPL19A-GFP strain, flow cytometry fluorescence, 3 h; at 10 µM; stronger effect = lower value.
A short description of test [2]: modulators of MEP2-GFP levels in yeast, primary screen, S. cerevisiae, multiplex flow cytometry (AID 1867;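 active = GFP response, as percent of the DMSO control, above the screen-wide mean plus 3 SD, about 139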;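 note: median GFP channel fluorescence of barcode-gated MEP2-GFP cells measured by flow cytometry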). The settings on record: S. cerevisiae MEP2-GFP strain, 3 h, at 10 µM, stronger effect = higher value.
A short description of test [3]: modulators of CIT2-GFP expression in yeast, primary screen, S. cerevisiae, GFP fusion, multiplex flow cytometry (AID 1870;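 active = percent response above a set limit, the screen-wide mean plus 3 SD, cut at about 130% in these data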;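 note: barcoded CIT2-GFP strain pooled with four other GFP strains with rapamycin as positive control; median GFP fluorescence per well over plate mean of DMSO wells so 100% = DMSO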). The conditions noted are these: 3 h, at 10 µM, stronger effect = higher value.
Test [4] can be described thus: modulators of LAP4-GFP expression in yeast, primary screen, S. cerevisiae, multiplex flow cytometry (AID 1873;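 active = GFP signal, as percent of the solvent control, above the screen mean plus 3 SD, about 149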). The settings on record: 3 h, at 10 µM, stronger effect = higher value.
Test [5] in a line: modulators of AGP1-GFP expression in yeast TOR pathway, primary screen, cell-based, multiplex flow cytometry, S. cerevisiae (AID 1887;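 active = GFP signal above the screen-wide mean plus 3 SD, that is over about 124.5% of the solvent control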;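 note: AGP1-GFP fusion strain of S. cerevisiae within a five-strain barcoded multiplex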). The conditions noted are these: 3 h, at 10 µM, stronger effect = higher value.
A short description of test [6]: inhibitors of CD8+ T cell-vesicle binding, pilot screen, LFA-1/ICAM-1 modulator project, MLPCN validation set, flow cytometry (AID 2523;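 active = response below a set limit, under 55% cells CD8-positive and vesicle-bound, and CD8 cells' 90th-percentile brightness under 279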;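 for vesicle binding response: mean PE anti-B7-1 fluorescence of CD8+ cells relative to row control; 100% = QL9-loaded vesicles with DMSO vehicle in the same plate row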). The settings on record: 2C mouse CD8+ T cells, at 7 µM, stronger effect = lower value; double positive events: measured here: CD8+/vesicle+ event percentage.
Test [7] addresses Integrin beta-1 (Homo sapiens) + Integrin alpha-4 (Homo sapiens) (UniProt P13612+P05556). As to the kind of experiment: inhibition of HUTS-21 binding to VLA-4, pilot screen, VLA-4 allosteric modulator project, U937 cells, HUTS-21 mAb, flow cytometry, validation set (AID 2674;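 active = inhibition above 50%, about 3 SD of the validation set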;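 note: antibody binding induced by the VLA-4 ligand LDV present at three times its Kd; 0% = LDV ligand with antibody and no compound and 100% = antibody without LDV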). The settings on record: HUTS-21 LIBS mAb binding, at 6.7 µM, stronger effect = higher value.
The nature of test [8]: superoxide lowering in aged yeast cells, pilot screen, validation compound set (AID 2706;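 active = superoxide response below 65% of plate, a cut near 3 SD across the whole screen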;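 note: yeast exposed to compound for one week at 30 degrees C before staining; 100% = mean of all compound wells on the same plate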). The settings on record: S. cerevisiae aging, superoxide DHE fluorescence; at 10 µM; stronger effect = lower value.
Test [9] addresses Beta-adrenergic receptor kinase 1 (Homo sapiens) (UniProt P25098). As to the kind of experiment: GRK2 binders displacing RNA aptamer, biochemical, validation, human GRK2, bead flow cytometry (AID 488806;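 active = aptamer binding inhibition above 30%, about 3 SD of noise from non-fluorescent compounds; inactive = inhibition at or below 30%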). The settings on record: bead-bound GRK2, FAM-aptamer displacement, at 10 µM, stronger effect = higher value.
The target in test [10] is Beta-2 adrenergic receptor (Homo sapiens) (UniProt P07550). Kind of test: beta2AR agonists driving receptor internalization, pilot screen, cell-based, FAP fluorogen, flow cytometry, validation set (AID 504459;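 active = percent response above 42, roughly 3 SD of non-fluorescent test compounds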;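 note: agonist-driven loss of surface beta2AR via internalization measured by FAP dye flow cytometry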). The settings on record: Am2.2-beta2AR cells, FAP surface receptor flow cytometry; at 10 µM; stronger effect = higher value.
Test [11] deals with AP-2 complex subunit beta (Homo sapiens) (UniProt P63010). As to the kind of experiment: inhibitors of arrestin peptide binding to AP2, pilot screen, biochemical, validation set, GST-AP2 beads, flow cytometry (AID 504541;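 active = inhibition above 54%, about 3 SD of non-fluorescent compounds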;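 note: AP2 carries R879A mutation and is captured from E. coli lysate; bead-bound FITC arrestin peptide fluorescence measuring arrestin peptide binding to AP2; 0% = DMSO wells and 100% = excess unlabeled arrestin peptide control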). The settings on record: FITC arrestin peptide, at 10 µM, stronger effect = higher value.
A short description of test [12]: yeast V-ATPase proton transport modulators, S. cerevisiae, pHLuorin, HTS validation (AID 504600; in the data active = response above about 15%;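 note: plate controls were DMSO for no effect and reference compound for full effect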). The settings on record: S. cerevisiae pHLuorin cytosolic pH, at 10 µM, stronger effect = higher value.
The test system of test [13] is anti-desmoglein-3 scFv antibody binding to human DSG3. As to the kind of experiment: inhibitors of anti-DSG3 scFv binding to DSG3, pilot screen, biochemical, validation compound set, bead-based, flow cytometry (AID 588368;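 active = binding below the plate cutoff, the plate median minus 3 SD, with a reading above zero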;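 note: signal is the median channel fluorescence of bead-bound GFP antibody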). The settings on record: Protein G beads, DSG3-Fc, scFv-GFP binding, at 10 µM, stronger effect = lower value.
Test [14] relates to Botulinum neurotoxin type F light chain protease (Clostridium botulinum). Kind of test: Botulinum neurotoxin type F light chain protease inhibition, multiplex microsphere flow cytometry, validation set (AID 588459). The settings on record: multiplex microsphere protease substrate cleavage assay, at 10 µM, stronger effect = higher value.
The target of test [15] is Botulinum neurotoxin type A (Clostridium botulinum) (UniProt P0DPI0). Kind of test: BoNT/A light chain protease inhibitors, biochemical, multiplex microsphere flow cytometry, validation set (AID 588460). The settings on record: at 10 µM, stronger effect = higher value.
Test [16] has as its target Lethal factor (Bacillus anthracis) (UniProt P15917). Kind of test: Lethal factor protease inhibitors, Bacillus anthracis, multiplex microsphere cleavage assay, validation set (AID 588461). The settings on record: flow cytometry, at 10 µM, stronger effect = higher value.
Test [17] is described as follows: inhibitors of fungal efflux pumps CDR1, CDR2, MDR1, pilot screen, validation compound set, multiplex, phenotypic (AID 588506;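 active = efflux inhibition above 0.42, the validation set average plus 4 SD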;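 note: Nile Red retained in cells so higher fluorescence means more efflux inhibition; 0 = negative control wells and 1 = enniatin B 25 µM full block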). The settings on record: S. cerevisiae pump-expressing triplex, Nile Red efflux flow cytometry; at 10 µM; stronger effect = higher value.
Test [18] addresses ATP-binding cassette sub-family B member 6 (Homo sapiens) (UniProt Q9NP58). Kind of test: ABCB6 transporter inhibitors, pilot screen, K562-ABCB6 cells, flow cytometry, validation set (AID 588550;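 active = inhibition above the screen-wide mean plus 3 SD, about 51%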;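 note: 0% = DMSO wells and 100% = benzethonium chloride 70 µM positive control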). The conditions noted are these: K562-ABCB6 porphyrin accumulation, 1 h, at 10 µM, stronger effect = higher value.
The nature of test [19]: promoters of myeloid differentiation in arrested cells, primary screen, cell-based, GFP/MAC1 double positive, flow cytometry, validation set (AID 588685;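 active = differentiation response of at least 50%, scaled between solvent and reference control, from cells with both markers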;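 note: compound exposure lasts four days before antibody staining and flow analysis; 0% = DMSO wells and 100% = 5 µM fulvestrant positive control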). The settings on record: ER-HoxA9 marrow cells, stronger effect = higher value.

Each structure is given as a SMILES string. Records with an inconclusive call do not appear. Activity calls are given as the source filed them. Unless noted, the rule behind the calls is not given here.

Sequence of ATP-binding cassette sub-family B member 6 (Homo sapiens) (Q9NP58 whole entry, looked up): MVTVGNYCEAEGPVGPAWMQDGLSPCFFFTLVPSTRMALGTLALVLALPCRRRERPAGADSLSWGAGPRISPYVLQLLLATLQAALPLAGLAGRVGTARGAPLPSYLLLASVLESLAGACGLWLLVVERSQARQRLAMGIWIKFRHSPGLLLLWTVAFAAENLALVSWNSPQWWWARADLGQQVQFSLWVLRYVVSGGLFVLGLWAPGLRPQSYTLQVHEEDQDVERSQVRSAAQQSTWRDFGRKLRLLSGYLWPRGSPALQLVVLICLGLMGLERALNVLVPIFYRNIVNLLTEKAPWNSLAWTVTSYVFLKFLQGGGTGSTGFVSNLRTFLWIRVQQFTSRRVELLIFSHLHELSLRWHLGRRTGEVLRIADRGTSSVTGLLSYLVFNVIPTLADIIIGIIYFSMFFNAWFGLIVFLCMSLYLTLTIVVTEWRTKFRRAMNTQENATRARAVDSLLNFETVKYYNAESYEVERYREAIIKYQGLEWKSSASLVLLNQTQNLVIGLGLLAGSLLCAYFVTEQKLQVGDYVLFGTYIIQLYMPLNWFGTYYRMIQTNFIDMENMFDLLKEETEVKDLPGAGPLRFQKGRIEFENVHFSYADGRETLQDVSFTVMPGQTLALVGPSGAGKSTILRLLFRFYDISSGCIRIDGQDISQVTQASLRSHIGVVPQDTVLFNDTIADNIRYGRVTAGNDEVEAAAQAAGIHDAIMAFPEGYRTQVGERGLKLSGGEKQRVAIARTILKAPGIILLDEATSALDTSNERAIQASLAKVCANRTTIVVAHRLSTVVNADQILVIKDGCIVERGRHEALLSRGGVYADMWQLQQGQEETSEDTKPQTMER
Sequence of Lethal factor (Bacillus anthracis) (P15917 whole entry, looked up): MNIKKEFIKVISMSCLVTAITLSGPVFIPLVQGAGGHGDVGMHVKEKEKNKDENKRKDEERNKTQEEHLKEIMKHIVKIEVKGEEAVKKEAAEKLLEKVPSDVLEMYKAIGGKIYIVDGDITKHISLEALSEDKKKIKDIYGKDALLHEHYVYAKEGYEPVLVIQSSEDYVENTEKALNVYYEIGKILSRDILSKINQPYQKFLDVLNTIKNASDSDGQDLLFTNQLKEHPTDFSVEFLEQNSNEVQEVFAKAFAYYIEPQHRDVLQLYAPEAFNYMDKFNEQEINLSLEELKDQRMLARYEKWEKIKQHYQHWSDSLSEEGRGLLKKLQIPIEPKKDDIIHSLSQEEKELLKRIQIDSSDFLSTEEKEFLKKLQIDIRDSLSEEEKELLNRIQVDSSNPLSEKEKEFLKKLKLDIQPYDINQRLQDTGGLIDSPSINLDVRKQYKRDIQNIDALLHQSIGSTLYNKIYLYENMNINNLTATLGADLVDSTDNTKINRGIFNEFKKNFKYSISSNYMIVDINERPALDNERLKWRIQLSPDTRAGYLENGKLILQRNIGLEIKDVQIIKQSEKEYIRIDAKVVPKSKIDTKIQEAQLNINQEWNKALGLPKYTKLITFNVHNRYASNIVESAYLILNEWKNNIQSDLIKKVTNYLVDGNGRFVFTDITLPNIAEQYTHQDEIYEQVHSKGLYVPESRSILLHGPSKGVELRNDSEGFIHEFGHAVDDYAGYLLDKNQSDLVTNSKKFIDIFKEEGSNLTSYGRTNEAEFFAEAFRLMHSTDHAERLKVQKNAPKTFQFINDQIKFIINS
Sequence of AP-2 complex subunit beta (Homo sapiens) (P63010 whole entry, looked up, one chain of several): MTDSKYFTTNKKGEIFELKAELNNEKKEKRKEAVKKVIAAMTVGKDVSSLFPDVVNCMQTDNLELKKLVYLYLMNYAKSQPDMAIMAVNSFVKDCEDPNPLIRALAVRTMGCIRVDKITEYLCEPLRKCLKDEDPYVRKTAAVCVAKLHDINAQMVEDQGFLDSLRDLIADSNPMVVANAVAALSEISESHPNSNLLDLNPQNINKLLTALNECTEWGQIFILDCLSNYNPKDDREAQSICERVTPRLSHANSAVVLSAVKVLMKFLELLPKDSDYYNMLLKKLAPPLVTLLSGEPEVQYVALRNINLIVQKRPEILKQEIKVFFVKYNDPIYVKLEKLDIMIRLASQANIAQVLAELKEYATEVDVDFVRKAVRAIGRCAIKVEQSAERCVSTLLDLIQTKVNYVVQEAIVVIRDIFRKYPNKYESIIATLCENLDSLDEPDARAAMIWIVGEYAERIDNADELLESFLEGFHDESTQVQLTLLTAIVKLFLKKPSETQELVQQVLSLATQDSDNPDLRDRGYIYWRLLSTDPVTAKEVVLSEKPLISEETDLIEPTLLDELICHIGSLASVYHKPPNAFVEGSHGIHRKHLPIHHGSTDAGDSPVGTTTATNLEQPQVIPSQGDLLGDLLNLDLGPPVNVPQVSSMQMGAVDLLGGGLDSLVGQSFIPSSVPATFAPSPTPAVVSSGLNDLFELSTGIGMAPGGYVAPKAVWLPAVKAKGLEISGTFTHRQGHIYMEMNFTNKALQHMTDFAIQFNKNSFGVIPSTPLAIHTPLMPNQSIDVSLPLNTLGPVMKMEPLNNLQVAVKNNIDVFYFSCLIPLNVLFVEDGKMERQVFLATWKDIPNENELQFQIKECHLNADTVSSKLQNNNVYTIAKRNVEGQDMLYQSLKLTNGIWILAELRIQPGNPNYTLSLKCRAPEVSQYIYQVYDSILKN
Sequence of Botulinum neurotoxin type A (Clostridium botulinum) (P0DPI0 whole entry, looked up): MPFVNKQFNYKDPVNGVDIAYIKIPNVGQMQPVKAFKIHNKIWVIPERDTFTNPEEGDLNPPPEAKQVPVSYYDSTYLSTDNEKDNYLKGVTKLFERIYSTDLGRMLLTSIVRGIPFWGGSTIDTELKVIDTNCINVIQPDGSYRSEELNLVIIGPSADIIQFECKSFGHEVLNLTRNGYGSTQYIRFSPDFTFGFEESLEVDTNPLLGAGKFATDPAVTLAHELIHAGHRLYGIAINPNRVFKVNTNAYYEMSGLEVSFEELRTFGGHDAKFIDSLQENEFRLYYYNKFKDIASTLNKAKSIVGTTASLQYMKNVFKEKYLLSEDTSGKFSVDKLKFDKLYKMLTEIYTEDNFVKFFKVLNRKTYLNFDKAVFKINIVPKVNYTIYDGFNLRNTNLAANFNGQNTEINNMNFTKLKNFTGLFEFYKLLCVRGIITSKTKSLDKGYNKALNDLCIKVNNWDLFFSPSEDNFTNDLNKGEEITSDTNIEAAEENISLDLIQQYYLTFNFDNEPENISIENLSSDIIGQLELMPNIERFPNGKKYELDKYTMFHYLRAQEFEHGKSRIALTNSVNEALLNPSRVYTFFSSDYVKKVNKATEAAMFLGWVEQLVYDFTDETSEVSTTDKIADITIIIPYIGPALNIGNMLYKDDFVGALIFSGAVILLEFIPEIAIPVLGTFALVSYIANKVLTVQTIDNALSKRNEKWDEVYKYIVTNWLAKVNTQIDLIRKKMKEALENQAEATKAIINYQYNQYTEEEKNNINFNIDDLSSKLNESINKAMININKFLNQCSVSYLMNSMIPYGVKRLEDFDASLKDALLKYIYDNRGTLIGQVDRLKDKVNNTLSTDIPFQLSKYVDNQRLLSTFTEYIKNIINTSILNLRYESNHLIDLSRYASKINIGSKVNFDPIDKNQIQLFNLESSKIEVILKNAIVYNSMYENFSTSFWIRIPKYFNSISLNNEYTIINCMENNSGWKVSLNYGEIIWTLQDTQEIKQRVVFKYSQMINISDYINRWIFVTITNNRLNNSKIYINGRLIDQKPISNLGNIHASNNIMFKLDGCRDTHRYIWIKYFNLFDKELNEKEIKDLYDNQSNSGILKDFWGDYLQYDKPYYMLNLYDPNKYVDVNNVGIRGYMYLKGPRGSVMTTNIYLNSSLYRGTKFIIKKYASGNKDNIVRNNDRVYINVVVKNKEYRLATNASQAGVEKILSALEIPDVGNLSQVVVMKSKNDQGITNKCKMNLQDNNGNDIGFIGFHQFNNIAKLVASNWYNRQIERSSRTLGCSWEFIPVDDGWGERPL
Sequence of Beta-adrenergic receptor kinase 1 (Homo sapiens) (P25098 whole entry, looked up): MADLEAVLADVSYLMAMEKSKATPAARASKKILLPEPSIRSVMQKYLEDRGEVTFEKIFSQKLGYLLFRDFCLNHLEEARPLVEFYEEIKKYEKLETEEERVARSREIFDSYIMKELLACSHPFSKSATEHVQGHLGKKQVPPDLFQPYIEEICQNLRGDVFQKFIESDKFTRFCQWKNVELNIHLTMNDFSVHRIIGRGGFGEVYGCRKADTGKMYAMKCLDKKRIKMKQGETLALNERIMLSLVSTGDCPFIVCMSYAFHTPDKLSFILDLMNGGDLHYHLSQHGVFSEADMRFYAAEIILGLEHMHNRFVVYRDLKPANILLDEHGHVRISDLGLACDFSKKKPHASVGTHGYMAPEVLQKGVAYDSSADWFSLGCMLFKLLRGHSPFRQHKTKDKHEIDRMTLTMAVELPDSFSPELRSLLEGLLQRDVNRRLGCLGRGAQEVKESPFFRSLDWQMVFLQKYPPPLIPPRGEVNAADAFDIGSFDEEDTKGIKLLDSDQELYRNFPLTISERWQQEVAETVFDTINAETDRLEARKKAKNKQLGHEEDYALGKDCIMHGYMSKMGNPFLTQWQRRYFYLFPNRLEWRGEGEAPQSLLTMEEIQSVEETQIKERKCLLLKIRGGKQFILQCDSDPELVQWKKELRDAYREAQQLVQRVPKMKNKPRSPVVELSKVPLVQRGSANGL
Sequence of Beta-2 adrenergic receptor (Homo sapiens) (P07550 whole entry, looked up): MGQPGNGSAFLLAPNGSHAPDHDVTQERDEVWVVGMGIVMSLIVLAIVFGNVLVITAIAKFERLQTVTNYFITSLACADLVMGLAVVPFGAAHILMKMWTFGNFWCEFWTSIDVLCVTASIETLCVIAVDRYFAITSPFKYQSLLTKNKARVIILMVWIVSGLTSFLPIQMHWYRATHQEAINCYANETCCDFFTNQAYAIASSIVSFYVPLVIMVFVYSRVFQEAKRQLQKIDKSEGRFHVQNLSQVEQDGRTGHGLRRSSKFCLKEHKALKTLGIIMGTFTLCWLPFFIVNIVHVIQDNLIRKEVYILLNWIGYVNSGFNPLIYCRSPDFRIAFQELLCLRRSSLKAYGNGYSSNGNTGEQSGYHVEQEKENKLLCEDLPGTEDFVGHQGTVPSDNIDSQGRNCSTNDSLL

For the compound `C[N+]1(C)C2CCC1CC(OC(=O)C(CO)c1ccccc1)C2` (stereo not given), the percent of DMSO control GFP in test [1] is 106% (inactive). Besides, the results for the GFP response vs DMSO in test [2] and in [4] were 99.3% (inactive) and 88.1% (inactive), respectively. Moreover, the percent response of DMSO control in test [3] was 112% (inactive). Further, in test [5], the GFP response, % of DMSO was 105% (inactive). For the same compound, the double positive events in test [6] is 61.8%. Further, the vesicle binding response in test [6] was 233% (inactive). For the same compound, the inhibition in test [7] was -6.68% (inactive); in test [11] it was 6.92% (inactive); in test [14], -5.3% (inactive); in test [15] it was -0.6% (inactive); in test [16] it was 2.6% (inactive); in test [18], -4% (inactive). For the same compound, the superoxide response (% of plate) in [8] was 105% (inactive). In addition, the aptamer binding inhibition in test [9] was 5% (inactive). The response in test [10] was -0.63% (inactive); in test [12], -1.74% (inactive). Moreover, the binding (% of control) in test [13] was 98% (inactive). Moreover, the efflux inhibition (fraction of control) in [17] is 0.05 (inactive). Also, the differentiation response in test [19] was -6.6% (inactive).
With `C#CCN(C)C(C)Cc1ccccc1` (stereo not given), in test [1], the percent of DMSO control GFP was 100% (inactive). In addition, the GFP response vs DMSO in [2] is 108% (inactive); in test [4], 88.7% (inactive). For the same compound, the percent response of DMSO control in test [3] is 104% (inactive). For the same compound, the GFP response, % of DMSO in test [5] is 102% (inactive). Also, the double positive events in test [6] amounted to 62.5%. In addition, the vesicle binding response in [6] is 225% (inactive). Further, the inhibition in [7] was 1.62% (inactive); in [11], -6.88% (inactive); in test [14], -1% (inactive); in test [15] it was -0.6% (inactive); in test [16] it was 3.9% (inactive); in test [18], -12% (inactive). In [8], the superoxide response (% of plate) is 97.6% (inactive). Further, the aptamer binding inhibition in test [9] is 3% (inactive). For the same compound, the response is -1.41% (inactive) in test [10] and 3.03% (inactive) in [12]. Also, the binding (% of control) in [13] was 97.2% (inactive). Besides, the efflux inhibition (fraction of control) in test [17] was -0.1 (inactive). Also, the differentiation response in test [19] was 15.9% (inactive).
Regarding `Cc1cc2c(C(C)C)c(O)c(O)c(C=O)c2c(O)c1-c1c(C)cc2c(C(C)C)c(O)c(O)c(C=O)c2c1O`, the percent of DMSO control GFP in test [1] is 107% (inactive). For the same compound, the figures for the GFP response vs DMSO in test [2] and in test [4] were 103% (inactive) and 130% (inactive), respectively. For the same compound, the percent response of DMSO control in [3] is 97% (inactive). In test [5], the GFP response, % of DMSO is 112% (inactive). In [6], this compound showed a double positive events of 63.4%. The vesicle binding response in [6] is 161% (inactive). Further, the inhibition is 11.7% (inactive) in [7]; 14% (inactive) in test [11]; 2.6% (inactive) in test [14]; 0.9% (inactive) in [15]; -7.5% (inactive) in [16]; -3% (inactive) in test [18]. Also, the superoxide response (% of plate) in test [8] is 119% (inactive). In addition, the aptamer binding inhibition in test [9] is 5% (inactive). Further, the values for the response in test [10] and in [12] were -1.41% (inactive) and 1.35% (inactive), respectively. The binding (% of control) in test [13] was 64.8% (active). The efflux inhibition (fraction of control) in test [17] was 0.25 (inactive). The differentiation response in [19] was 16.7% (inactive).
For the compound `O=Cc1cn(Cc2ccc(F)cc2)c2ccccc12`, the percent of DMSO control GFP in test [1] was 97.8% (inactive). Further, the GFP response vs DMSO in [2] is 113% (inactive); in [4], 129% (inactive). Moreover, in [3], the percent response of DMSO control was 90.1% (inactive). Moreover, the GFP response, % of DMSO in [5] is 102% (inactive). Moreover, the double positive events in test [6] is 60.5%. Besides, the vesicle binding response in test [6] was 173% (inactive). Further, the inhibition in test [7] was 2.3% (inactive); in test [11] it was 49.4% (inactive); in test [14], 8.3% (inactive); in test [15], 3.1% (inactive); in test [16] it was 3.2% (inactive); in [18], 2% (inactive). Further, the superoxide response (% of plate) in test [8] is 99.1% (inactive). Moreover, the aptamer binding inhibition in test [9] was 1% (inactive). For the same compound, the response in [10] was 14.3% (inactive); in test [12], -7.85% (inactive). For the same compound, the binding (% of control) in [13] is 97.2% (inactive). The efflux inhibition (fraction of control) in test [17] is 0.12 (inactive). Further, in [19], the differentiation response was 93.6% (active).
